Source: PubChem (National Center for Advancing Translational Sciences (NCATS))
The sample as a whole holds a higher share of hits than the screen did.
ALOX12 inh: ALOX12 (human) lipoxygenase inhibition | Potency, µM (titrated, usually from 108 µM), for the others: at the top dose activity change, negative = inhibition, usual class: inhibitors | purified 12hLO, xylenol orange hydroperoxide absorbance | actives 1.1% (n = 580,000) | P18054; further: on the % scale 0 is the no-effect control and ±100 the full control effect
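Hydroperoxide product was detected by ferrous iron/xylenol orange as the 573 to 405 nm absorbance ratio. Arachidonic acid at 40 uM (final) was turned over for 30 min at room temperature by 150 nM human 12hLO, pH 7.0 Hepes buffer, after 15 min compound preincubation.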
Sfp inh: inhibitors of Bacillus subtilis Sfp phosphopantetheinyl transferase | Q9F4F7 | Biochemical Sfp PPTase activity, qHTS | Potency, µM, without a hit: largest response in the series, negative = inhibition, usual class: inhibitors | actives 3.5% (n = 310,000);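 further: the enzyme is Sfp with the accession as filed and its product quenches rhodamine fluorescence; 0% = enzyme reaction without inhibitor and -100% = no enzyme wells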
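Sfp 15 nM + cpd, 15 min RT; start w/ rhodamine-CoA 5 uM, BHQ-2-YbbR 12.5 uM (final); 50 mM Hepes pH 7.6, 10 mM MgCl2, 0.01% NP-40, 0.01% BSA; read 525/598 nm at 0 and 30 min.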
VDR inh: vitamin D3 receptor (human) inhibition; VDR-SRC2-3 peptide fluorescence polarization, 2 h; Potency, µM, for inactives: max response, negative = inhibition, most hits filed as inhibitors; P11473; actives 0.93% (n = 400,000); AID 504847; further: on the % scale 0 is the no-effect control and ±100 the full control effect
Target sequence (P11473 whole entry, looked up): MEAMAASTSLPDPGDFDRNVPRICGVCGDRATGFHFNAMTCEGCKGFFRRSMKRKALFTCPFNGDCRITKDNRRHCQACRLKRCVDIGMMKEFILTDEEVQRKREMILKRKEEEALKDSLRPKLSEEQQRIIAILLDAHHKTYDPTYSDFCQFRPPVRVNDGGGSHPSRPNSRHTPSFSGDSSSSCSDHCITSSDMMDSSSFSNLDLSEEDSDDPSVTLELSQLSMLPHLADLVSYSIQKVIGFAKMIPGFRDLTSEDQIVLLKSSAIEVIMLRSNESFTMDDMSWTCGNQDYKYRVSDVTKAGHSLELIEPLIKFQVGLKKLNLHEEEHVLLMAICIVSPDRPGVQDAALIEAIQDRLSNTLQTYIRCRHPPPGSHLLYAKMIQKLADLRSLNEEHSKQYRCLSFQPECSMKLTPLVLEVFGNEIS
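Measured by FP: displacement of SRC2-3 coactivator peptide from VDR by library compounds, following a two-hour ambient incubation.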
GRP78 ERSR act: ER stress response induction in glioma | U87-MG GRP78 promoter luciferase reporter, 16 h | Potency, µM, for inactives: at the highest dose activation, hits mostly activators | actives 0.02% (n = 420,000) | AID 602332; further: series mostly up to about 76 µM; % of control where 0% means no effect; nearly all actives have a fitted effect of over 35% in size
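ERSR induction read as luciferase luminescence (Bright-Glo, 10 min at room temperature) in stably transfected human U87-MG glioma cells exposed to compounds for 16 h, using GRP78 as sensor.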
G9a inh: inhibitors of human histone lysine methyltransferase G9a. actives 8.8% (n = 350,000). Potency, µM (series often up to 102 µM), inactives show at the top dose activity, negative = inhibition, actives largely listed as inhibitors. G9a H3K9 monomethylation, AlphaScreen, 2 h. AID 504332. Q96KQ7; further: on the % scale 0 is the no-effect control and ±100 the full control effect; nearly all actives have a fitted effect of over 75% in size
Target sequence (Q96KQ7 913-1193 limits assumed): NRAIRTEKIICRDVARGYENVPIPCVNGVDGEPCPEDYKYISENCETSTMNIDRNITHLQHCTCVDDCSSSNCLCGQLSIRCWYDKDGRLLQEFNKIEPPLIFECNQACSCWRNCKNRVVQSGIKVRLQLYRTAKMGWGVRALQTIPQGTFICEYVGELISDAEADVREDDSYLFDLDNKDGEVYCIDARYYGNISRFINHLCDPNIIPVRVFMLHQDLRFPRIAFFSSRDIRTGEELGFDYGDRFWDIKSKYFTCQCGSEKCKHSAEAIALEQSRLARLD
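Using a bead-based AlphaScreen, monomethylated H3K9 product from 2 h room-temperature reactions (G9a 20 nM, peptide 500 nM, SAM 20 uM) was detected with 0.5 ug/mL rabbit anti-H3K9me1 antibody.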
An asterisk follows results filed as active; ? = inconclusive; . = no result given; [ ] = dose if it differs, or a comment. The call rests on the fitted dose curve; in most records, active means well fitted curve in the direction sought with a large enough effect; inconclusive means small, poorly fitted or top-dose-only effect, or another doubt; inactive means no such curve, though single readings can be large; an effect the other way counts as inactive or inconclusive. Potency means the concentration at half of the fitted maximal effect.

SMILES | ALOX12 inh | Sfp inh | VDR inh | GRP78 ERSR act | G9a inh
COc1ccc(C2CC(c3ccc4ccccc4c3)=NN2C(=O)COC(=O)C2CCC(=O)N2)cc1 (configuration not stated) | -14.1% | -22.7% | 3.4% | 3.1% | ?
Cc1cccc(OCC2(CNCC3CCCC3)C[C@@H](O)[C@@H](O)C2)n1 (some centres not stated) | -15.5%[176 µM] | . | . | . | .
O=C(c1cccnc1)N1CCCC(n2cc(-c3nc(-c4ccccc4)no3)nn2)C1 (configuration not stated) | 39.8µM* | . | . | . | .
CCOC(=O)c1cc(NC(=O)CC2CCCC2)cc(C(=O)OCC)c1 | -1.8% | . | . | . | .
COCCN(CCOC)Cc1c(O)ccc2c1O/C(=C\c1ccco1)C2=O | ? | 39.8µM* | -8.8% | -1.3% | 4.47µM*
CCOC(=O)c1c(N)sc2c1CCC(CC)C2 (configuration not stated) | -5.4% | -16.7% | -9.5% | 5.6% | 11.2µM*
Cc1nc2ccc(C(=O)OCC(=O)NC3CC3)cc2nc1C | -6.6% | . | . | . | .
N#CC1=C(N)NC(=S)C(C(N)=O)C1c1ccccc1F (configuration not stated) | 0.0% | 0.708µM* | 4.47µM* | 0.4% | 50.1µM*
Cc1ccc(C(=O)OCC(=O)NCCNC(=O)COC(=O)c2ccc(C)o2)o1 | ? | . | 9.2% | -4.5% | 56.2µM*
COc1ccc(-c2noc(CCCC(=O)Nc3ccc(C(N)=O)cc3)n2)cc1 | -15.7% | 8.3% | -5.1% | -8.3% | 13.8%[59 µM]
CCOC(=O)Cn1c(CN2CCc3ccccc3C2)nc2c1c(=O)n(C)c(=O)n2C | 22.5% | 23.4% | -5.5% | -3.1% | 39.8µM*
Cc1ccc2c(c1)cc(C(=O)N1CCN(C)CC1)n2C | 3.4% | . | . | . | .
CCc1ccccc1NC(=O)COC(=O)c1ccc2ccccc2n1 | -20.1% | . | . | . | .
CCCSc1ncc(Cl)c(C(=O)N2CCN(c3ccc(OC)cc3)CC2)n1 | -27.1% | . | -0.7% | . | 10µM*
CCOC(=O)C1=C(c2ccccc2)NC(N)=NC1c1ccc(OCc2ccc(Cl)cc2)c(OC)c1 (configuration not stated) | ? | 31.6µM* | -21.5% | -14.5% | -44.4%[59 µM]
CNC(=S)NNC(=O)COc1cccc(C)c1C | -0.4% | 32.0% | 3.6% | 1.5% | 7.94µM*
Cc1ccc(CN2CCC3(CC2)COc2ccccc2NC3=O)cc1 | 25.1%[176 µM] | . | . | . | .
O=[N+]([O-])c1ccc(/C=N/Nc2ccccn2)cc1 | 0.0% | -11.5% | -8.2% | 3.4% | 9.8%
CC(C)NC(=O)/C(C#N)=C/c1ccc(C(=O)O)cc1 | 22.4µM* | . | . | . | .
Cc1ccc(C(=O)/C=C\NCc2ccccc2)cc1 | 14.8% | 89.1µM* | -0.4% | -1.1% | -2.5%
O=C1c2ccccc2C(=O)N1c1nc(-c2cccs2)cs1 | 10.5% | 25.1µM* | 10.5% | -5.4% | -12.8%[59 µM]
O=C(NC(=S)Nc1ccc([N+](=O)[O-])cc1)c1ccco1 | -7.2% | . | . | -0.1% | .
COc1ccc(C2CC(=O)Nc3c2c(C)nn3-c2ncccn2)cc1 (configuration not stated) | 7.4% | . | . | . | .
COc1ccc(C=NNc2ccc(S(=O)(=O)Nc3ccccc3C(=O)O)cc2[N+](=O)[O-])c(OC)c1 | . | . | 89.1µM* | 3.3% | .
CC(OC(=O)CCc1nc2ccccc2[nH]c1=O)c1ccccc1 (configuration not stated) | 0.0% | -2.5% | -3.4% | -3.4% | 4.8%
SMILES | ALOX12 inh | Sfp inh | VDR inh | GRP78 ERSR act | G9a inh
COc1cccc2sc(NNC(=O)C3=COCCO3)nc12 | 2.2% | -2.3% | -1.0% | 1.1% | 12.6µM*
COc1ccccc1NC(=S)N1CCn2cccc2C1c1cccnc1 (configuration not stated) | 17.0% | 7.8% | -10.1% | -1.5% | 56.2µM*
CCCn1nc(C(=O)N(CCOC)Cc2nc3ccccc3c(=O)[nH]2)c2ccccc2c1=O | 1.0% | . | . | . | .
CN1/C(=C/C(=S)NC(=O)C2(C)CC2(Cl)Cl)C(C)(C)c2ccccc21 (configuration not stated) | 22.4µM* | 11.2% | 15.0% | 1.9% | ?
O=c1cc(-c2ccccc2)[nH]c2ccc(Cl)cc12 | . | 12.1% | 0.0% | 2.6% | 1.2%
Cc1ccc(CNC(=O)c2c[nH]n3c(=O)c(Cc4ccc(Cl)cc4)c(C)nc23)cc1 | -12.6% | . | -8.5% | -3.0% | 24.6%[59 µM]
O=C(CSC(=S)N1CCCC1)Nc1cc2c(cc1Br)OCCO2 | -11.6% | 2.7% | -8.8% | -4.0% | 7.3%
CCOc1ccccc1CNCCNCC(C)O (configuration not stated) | 11.0% | -15.1% | -12.3% | -5.7% | ?
CCC1CCCCN1C(=O)CCn1cnc2c1c(=O)n(C)c(=O)n2C (configuration not stated) | 16.0% | . | . | . | .
Cc1ccc(C(C)(C)C)c(OCCN2CCCC2)c1 | ? | -23.1% | -13.3% | -4.8% | 3.55µM*
O=C1CNC(=S)N1CCCn1ccnc1 | 1.1% | 6.1% | -10.4% | -3.3% | -27.3%
COc1ccc(N2CCN(C(=O)c3ccc4c(c3)NC(=O)C(CSCc3cccc(F)c3)N4)CC2)cc1 (configuration not stated) | . | 56.2µM* | . | . | 20µM*
O=[N+]([O-])c1ccc(CNc2cccc(Cl)c2)s1 | ? | -2.0% | -5.0% | -2.4% | 44.7µM*
NC(=O)c1ccc(CN(C(=O)/C=C/c2cccs2)C2CC2)cc1 | 5.1% | . | . | . | .
Cc1cc(S(=O)(=O)N2CCCC2)ccc1OCC(=O)Nc1ccccc1Oc1ccccc1 | 25.4% | . | . | . | .
COC(=O)c1ccc(CO/N=C/c2ccc(Cl)cc2Cl)cc1 | -37.0% | . | . | . | .
Cc1ccccc1C(=O)NCC(=O)NNC(=S)NC(=O)c1ccccc1 | -29.1% | -3.4% | -8.3% | -3.3% | 1.12µM*
COc1ccc(/C=C2\NC(=S)N(CC3CCCO3)C2=O)c(OC)c1 (configuration not stated) | -29.1% | -6.4% | -13.1% | 3.3% | 39.0%[12.7 µM]
Cc1ccc2c(CSc3nnc(C4CC4)n3N)cc(=O)oc2c1 | 5.8% | 11.5% | -17.4% | -3.8% | 50.1µM*
O=C(NCCCN1CCCCC1)c1ccc2c(c1)ncn2C1CCCC1 | -1.0% | 2.9% | -2.8% | -2.4% | 44.7µM*
CC(NC(=O)/C(C#N)=C/c1ccco1)c1ccccc1 (configuration not stated) | 87.7% | 50.1µM* | -11.8% | -1.6% | 1.3%
COc1cc(Br)c(C2CC(=O)NC(C)=C2C(=O)OCc2ccc(C)cc2)cc1OC (configuration not stated) | -4.0% | . | . | . | .
NS(=O)(=O)c1ccc(NNC(=O)c2ccc(F)cc2F)cc1 | 0.0% | 14.7% | -3.6% | -2.6% | 11.2µM*
